Compound activity as filed in PubChem.
A549 viability – counter-screen for Nrf2 inhibitors: cytotoxicity in A549 cells; A549 ARE-Fluc cells, CellTiter-Fluor viability, 18-24 h; Potency, µM (top dose mostly 46 µM), usual class: inhibitors; actives 0.16% (n = 390,000); AID 504648
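Cytotoxicity counterscreen: CellTiter-Fluor fluorescence was measured in A549 ARE_Fluc cells after 18-24 h of compound exposure in a concentration series. The subsequent BugLite luminescent read reports ARE-luciferase activity.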
TGFb inhibitor – inhibitors of TGF-b signaling; HepG2 CAGA-GFP TGF-b/SMAD3 reporter, GFP fluorescence, 18 h; TGF-beta stimulated, 500 pg/mL final; Potency, µM (top dose mostly 46.1 µM), most hits filed as inhibitors; actives 1.2% (n = 410,000); AID 588855; note: nearly all actives have a fitted effect of over 65% in size
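GFP signal (ex488/em500-530) from TGF-beta-stimulated HEPG2 CAGA-GFP cells, 500 pg/mL final, 18 h at 37 degrees C in DMEM plus 1% FBS, normalized to unstimulated and DMSO-stimulated controls.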
ATXN viability – reduces viability in counter-screen for ATXN expression inhibitors. actives 0.49% (n = 400,000). S2 cells (HEK-293 line with an ATXN2-luciferase reporter) viability, CellTiter-Fluor protease fluorescence, 24 h. Potency, µM (highest dose often 56.7 µM), actives largely listed as cytotoxic; note: nearly all actives have a fitted effect of over 40% in size
HepG2 tox – HepG2 cytotoxicity, counter-screen for TGF-b inhibitors; Potency, µM (series often up to 46.1 µM), most hits filed as cytotoxic; actives 0.76% (n = 410,000); HepG2 CAGA-GFP viability, ATP luminescence, 18 h
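CellTiter-Glo luminescence gave cytotoxicity after 18 hours at 37 degrees C. The cells were HepG2 CAGA-GFP in 1% FBS DMEM, stimulated with 500 pg/mL TGF-beta after compound addition. %Activity was normalised to no-cell wells (complete cell-killing) and DMSO (no toxicity), and curves were fitted and classified.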
Nrf2 inh – inhibitors of Nrf2 signaling; actives 2.1% (n = 360,000); AID 504444; Potency, µM (series often up to 46 µM), usual class: inhibitors; A549 ARE-Fluc reporter, luciferase luminescence, 18-24 h; note: nearly all actives have a fitted effect of over 60% in size
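A549 ARE_Fluc cells, 5000/well, 5% FBS OPTI-MEM; compounds in dose-response, 18-24 h at 37 °C/5% CO2; CellTiter-Fluor viability read (Ex 405/Em 525), then BugLite luciferase luminescence = Nrf2 activity.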
ATXN2 expr inh – inhibitors of ATXN2 expression. HEK-293 ATXN2-luciferase reporter, luminescence, 24 h. Potency, µM (top dose mostly 57 µM), usual class: inhibitors. actives 0.72% (n = 360,000); note: nearly all actives have a fitted effect of over 55% in size
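ATXN2-luciferase reporter cells (luciferase flanked by upstream and downstream ATXN2 gene portions) were treated 24 h at 37 °C with compounds at up to 57 uM. SteadyGlo luminescence gave expression; GF-AFC fluorescence gave viability.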
Large screens that a line does not name were inactive; ! = a repeat was not active. Hits are enriched below; roughly 3.8% of the tested compounds scored in any of these assays. Calls come from the whole dose curve; as a rule, active = well fitted curve in the direction sought with a large enough effect; inconclusive = small, poorly fitted or top-dose-only effect, or another doubt; inactive = no such curve, though single readings can be large; an effect the other way counts as inactive or inconclusive.

CN(Cc1ccccc1)C(=O)c1ccc(CSc2nc3cccnc3n2Cc2ccccc2F)cc1	A549 viability inconclusive, TGFb inhibitor inconclusive, HepG2 tox 13µM, Nrf2 inh inconclusive, ATXN2 expr inh inconclusive (no result: ATXN viability)
CCOc1ccccc1N1CC(C(=O)N(C)Cc2cccnc2)CC1=O (centres undefined)	none
CC(C)(C)OC(=O)NCCCC[C@H](NC(=O)c1nc[nH]c1C(=O)N[C@@H](CCCCNC(=O)OC(C)(C)C)C(=O)OC(C)(C)C)C(=O)OC(C)(C)C	TGFb inhibitor inconclusive, ATXN viability inconclusive, Nrf2 inh inconclusive
CCCCOc1ccc(CSc2nc(C)[nH]c2[N+](=O)[O-])cc1[N+](=O)[O-]	A549 viability inconclusive, TGFb inhibitor inconclusive, Nrf2 inh 15µM
NC(=O)c1ccsc1NC(=O)COC(=O)Cc1cccc2ccccc12	ATXN viability inconclusive, Nrf2 inh 4.1µM
CCCCCN1C=CC(=C2C(=O)c3ccccc3C2=O)C=C1	Nrf2 inh 9.2µM (no result: ATXN2 expr inh)
Cc1nc2c(OCc3ccc(C(F)(F)F)cc3)cccn2c1N(C)C(=O)CCC1CCCC1	TGFb inhibitor inconclusive, ATXN viability inconclusive, ATXN2 expr inh 32µM (no result: A549 viability, Nrf2 inh)
COc1cccc(CNC(=O)CNS(=O)(=O)c2ccc3nc(C)sc3c2)c1	none (no result: TGFb inhibitor, ATXN viability, ATXN2 expr inh)
COc1ccc(C(Nc2ccccn2)c2c(NC(=O)c3ccco3)sc(C)c2C)cc1 (centres undefined)	ATXN viability inconclusive, Nrf2 inh inconclusive (no result: ATXN2 expr inh)
CCC(C(=O)Nc1cc(F)ccc1F)n1nc(C)c2c(C)n(-c3ccc(C)cc3)nc2c1=O (centres undefined)	A549 viability inconclusive, TGFb inhibitor inconclusive, ATXN viability inconclusive, Nrf2 inh 23µM, ATXN2 expr inh inconclusive
Nc1nc(Cl)cc(N2CCC(c3cc(-c4ccc(Cl)cc4Cl)n[nH]3)CC2)n1	A549 viability inconclusive, TGFb inhibitor inconclusive, ATXN viability inconclusive, Nrf2 inh 10.3µM, ATXN2 expr inh inconclusive
CCOc1ncccc1C(=O)Nc1ccc(Cl)c(S(=O)(=O)N2CCCC2)c1	Nrf2 inh 18µM
N#Cc1nc(Nc2cc(F)cc(F)c2)c2ncn(CCCN3CCCC3)c2n1	A549 viability 2.1µM (no result: TGFb inhibitor, ATXN viability, HepG2 tox, ATXN2 expr inh)
Cc1ccc(NCC(=O)N/N=C/c2ccc(C(=O)O)cc2)cc1	none
O=S(=O)(c1cccs1)N1CCN(CCOc2ccc(Cl)cc2)CC1	TGFb inhibitor inconclusive, Nrf2 inh 15µM, ATXN2 expr inh inconclusive
O=S(=O)(Nc1cccc2cccnc12)c1cccs1	A549 viability inconclusive, TGFb inhibitor 2.2µM, Nrf2 inh 18µM (no result: ATXN viability, ATXN2 expr inh)
O=C(NC(=S)Nc1ccc2oc(=O)ccc2c1)c1cccc(Cl)c1	none
CC1CN(c2ccc([N+](=O)[O-])nc2)CC(C)O1 (centres undefined)	ATXN viability inconclusive
Oc1ccc(C[C@@H](CN2CCCC2CN2C(=S)NC[C@@H]2Cc2ccccc2)N2C[C@H](Cc3ccccc3)N(CC3CCCCC3)C2=S)cc1 (some centres undefined)	none (no result: A549 viability, TGFb inhibitor, HepG2 tox, Nrf2 inh)
O=C(Cc1ccccc1)N/N=C/c1ccc([N+](=O)[O-])s1	A549 viability inconclusive, TGFb inhibitor inconclusive, Nrf2 inh 20.6µM
Cc1ccc(-c2nc(CS(=O)CC(=O)NCCN3CCCCCC3)c(C)o2)cc1 (centres undefined)	TGFb inhibitor 13µM (no result: ATXN viability, ATXN2 expr inh)
CCOC(=O)c1cccc(NC(=O)Nc2ccc3c(c2)N(C)C(=O)c2ccccc2S3)c1	TGFb inhibitor inconclusive, Nrf2 inh 21µM (no result: ATXN viability, ATXN2 expr inh)
CCN(c1ccc(C)cc1)S(=O)(=O)c1nnc(NC(=O)c2cccs2)s1	TGFb inhibitor inconclusive, Nrf2 inh inconclusive (no result: ATXN viability, ATXN2 expr inh)
CCC(=O)N1CCc2cc(Br)cc(S(=O)(=O)N3CCC(C(=O)Nc4ccccc4F)CC3)c21	Nrf2 inh 13µM
COc1ccc(C(=O)Nc2ccc(NC(=O)c3cc(OC)c(OC)c(OC)c3)cn2)cc1	none
CCOC(=O)c1c(S(=O)(=O)N2CCCC(C(=O)N3CCN(c4cccc(C)c4C)CC3)C2)c(C)n(C)c1C (centres undefined)	none (no result: Nrf2 inh)
N#Cc1nc(NCC(F)F)nc(Nc2cc(F)cc(F)c2)n1	A549 viability inconclusive, TGFb inhibitor 16µM, ATXN viability inconclusive, Nrf2 inh inconclusive, ATXN2 expr inh 11µM
CC12CC(c3ccccc3O1)N(C(=O)c1ccco1)C(=S)N2c1ccc(F)cc1 (centres undefined)	A549 viability inconclusive, TGFb inhibitor inconclusive, Nrf2 inh 16µM
Cc1cc(C)c(-n2c(SCc3nc4ccccc4s3)n[nH]c2=O)c(C)c1	TGFb inhibitor inconclusive, Nrf2 inh 16µM
CCC(C)N(CC(=O)Nc1cccc(C)c1C)C(=O)CCl (centres undefined)	TGFb inhibitor 22.4µM, Nrf2 inh inconclusive, ATXN2 expr inh 2.99µM (no result: ATXN viability)
